Tested on: Sporothrix brasiliensis CBS 133006
Test: growth inhibition relative to untreated control; higher = more growth inhibition (more antifungal activity), active = 80 or more; extreme values may be limits of the assay
Settings: 1 µM; 48 h
How it was run: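 Each value is the percent growth inhibition compared with cells left untreated. Reference isolates were grown as yeast-form cells in brain heart infusion broth with 2% glucose for 7 days at 36°C, then exposed at 1 x 10^5 CFU/ml to library compounds at a final 1 μM for 48 h at 35°C in 5% CO2. Growth was inspected visually under an inverted light microscope and quantified by spectrophotometric readings, with runs in quadruplicate.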

| Structure (SMILES) | growth inhibition |
| --- | --- |
| Cc1nn(C)cc1C(C)Nc1nncc(-c2ccc(C(F)(F)F)cc2)n1 (stereo not drawn) | 16% (inactive) |
| O=C(Nc1c(O)cccc1-c1nc2c(C(=O)O)cccc2o1)c1cc(-c2ccccc2)on1 | 38.2% (inactive) |
| CC(Oc1ccccc1)C(=O)Nc1nc(-c2ccccn2)cs1 (stereo not drawn) | 18% (inactive) |
| CN1CCC(c2cc(-c3ccncc3)c(-c3ccc(F)cc3)[nH]2)CC1 | 9% (inactive) |
| COc1ccc(-c2nn(C(C)C)c3ncnc(N)c23)cc1OC | 6% (inactive) |
| CC(C)c1ncc(-c2ccncc2)c([C@H]2CC[C@H](CNC(=O)c3cccnc3)CC2)n1 | 4.5% (inactive) |
| COc1ccc(-c2cnc3ccc(NCc4ccc(S(N)(=O)=O)cc4)nn23)cn1 | 26.8% (inactive) |
| N=C(N)c1ccc(-c2cc(-c3ccccc3)on2)cc1 | 7% (inactive) |
| CC(C)C(NC(=O)Cc1cccc2ccccc12)C(=O)Nc1cccc(C#N)c1 (stereo not drawn) | 4% (inactive) |
| Cc1ccc(Oc2ccc(NC(=O)CNc3ccccc3N3CCCC3=O)cc2)cc1 | 0% (inactive) |
| Cc1cnc(N2CCN[C@@H](Cc3ccccc3)C2)nc1Oc1ccc(-n2ccnc2)cc1 | 2.75% (inactive) |
| O=C(Nc1cccnc1)c1c(O)c2cccc3c2n(c1=O)CC3 | 19.5% (inactive) |
| O=C(Nc1nnc(-c2ccc(Cl)cc2)o1)c1cccc(C(F)(F)F)c1 | 100% (active) |
| CC1CCCCN1C(=O)NCCc1coc(-c2ccc(F)cc2)n1 (stereo not drawn) | 11% (inactive) |
| CC(C(=O)N1CCCC1)N1CCN(S(=O)(=O)c2ccc(C(C)(C)C)cc2)CC1 (stereo not drawn) | 37.5% (inactive) |
| Cn1ncc2c(N3CCOCC3)nc(NCCc3c[nH]c4ccccc34)nc21 | 8.25% (inactive) |
| NCC(c1cccs1)S(=O)(=O)c1ccccc1 (stereo not drawn) | 24.2% (inactive) |
| CNCCC(Oc1ccc(C(F)(F)F)cc1)c1ccccc1 (stereo not drawn) | 7.75% (inactive) |
| COc1cc(C2=NCCN2)ccc1-c1cn(-c2cccc(C3=NCCN3)c2)nn1 | 14% (inactive) |

| Structure (SMILES) | growth inhibition |
| --- | --- |
| N=C(N)Nc1ccc(-c2ccc(-c3ccc(N=C(N)N)c(Cl)c3)o2)cc1Cl | 1.75% (inactive) |
| COc1ccccc1C(C)NCC(=O)Nc1cc(C(F)(F)F)ccc1Cl (stereo not drawn) | 9.75% (inactive) |
| Cc1nnc(NCc2cccc(Cl)c2)c2ccccc12 | 3% (inactive) |
| O=C(Nc1ccc(C(F)(F)F)c(C(F)(F)F)c1)c1cc(Cl)ccc1O | 92.5% (active) |
| Cc1cccc(NC(=O)c2cc(S(=O)(=O)N(C)c3ccc(F)cc3)ccc2Cl)n1 | 4.25% (inactive) |
| COc1ccc(OC(C)C(=O)Nc2ccc(Cl)cc2C)cc1 (stereo not drawn) | 10.5% (inactive) |
| Cc1cc(NCC(C)C)c2[nH]nc(-c3ccccc3)c2n1 | 4.5% (inactive) |
| O=C(C(Cc1c[nH]c2ccccc12)NS(=O)(=O)c1ccc(Cl)cc1)N1CCCCC1 (stereo not drawn) | 5.75% (inactive) |
| CC(=O)NCC1CN(c2ccc(-c3ccc(CNCc4cn[nH]n4)cc3)c(F)c2)C(=O)O1 (stereo not drawn) | 15.5% (inactive) |
| CNC(=O)C1Cc2c([nH]c3cc(Cl)ccc23)C2(CCN(CCc3ccccc3)CC2)N1 (stereo not drawn) | 10.8% (inactive) |
| CN(C)c1cc(NC(=O)Nc2ccccc2)c2ccccc2n1 | 0% (inactive) |
| NS(=O)(=O)c1cccc(-c2ccc3ncc(N4CCOCC4)nc3c2)c1 | 17% (inactive) |
| CC(=O)Oc1ccccc1C(=O)Nc1ncc([N+](=O)[O-])s1 | 3.5% (inactive) |
| N#Cc1ccc(-c2cnc(N)c(-c3ccc(C(N)=O)cc3)n2)cc1 | 3.75% (inactive) |
| CC(C)(C)n1nc(-c2ccccc2)c2c(N)ncnc21 | 0% (inactive) |
| COc1ccccc1OCCCCn1c(C2CC2)nc2ccccc21 | 7.75% (inactive) |
| CCCCc1ccc(C(=O)Nc2nccc3ccccc23)nc1 | 23.5% (inactive) |
| O=C(NC1CC1)c1ccc(N2CCC(Cc3ccccc3)CC2)nc1 | 6.5% (inactive) |
| COc1ccc(N(CCc2cccc(C)n2)C(C)=O)cc1 | 0% (inactive) |

From the supplement of paper PMC7556523
